23 compounds from PubChem BioAssay can be followed below.

A number with no mark means an inactive call. The list shows a part of the results. The source made the active and inactive calls. Cut-off read from the data, not from the text of the source, unless noted: active = inhibition above about 44%; inactive = the rest.

Assay [1] concerns the target Photoreceptor-specific nuclear receptor (Homo sapiens) (UniProt Q9Y5X4). As to the kind of experiment: retest of NR2E3-NCOR disrupting agonists – cell-based, luminescence, CHO-S two-hybrid, confirmation (AID 624378;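 active = average inhibition above a cutoff equal to the mean inhibition of all tested compounds plus one SD, cut at about 70% in these data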;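 note: 0% = DMSO in NR2E3 cells and 100% = DMSO in cells lacking NR2E3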). The note with it: CHO-S mammalian two-hybrid NR2E3-NCOR, luciferase luminescence; at 3.98 µM; active compounds read high.
Assay [2] is described as follows: nonselective effects on VP16 transactivation – cell-based, luminescence, CHO-S, high throughput, counter-screen for NR2E3 agonist project, confirmation (AID 624379;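 active = mean inhibition above a cutoff equal to the average over all tested compounds plus one standard deviation, cut at about 70% in these data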;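 note: 0% = DMSO with VP16-transfected cells and 100% = DMSO with cells lacking VP16; higher means less reporter light so more repression of VP16 activity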). The note with it: CHO-S GAL4-VP16 luciferase reporter, at 3.98 µM, active compounds read high.
Assay [3] in a line: VP16-driven transactivation reporter suppression – cell-based, luminescence, HEK293, counter-screen for COUP-TFII antagonist project (AID 687007; in the data active = inhibition above about 13%). The note with it: HEK293 Gal4-VP16 luciferase reporter, at 8.5 µM, active compounds read high.
For assay [4], the target named is COUP transcription factor 2 (Homo sapiens) (UniProt P24468). As to the kind of experiment: retest of COUP-TFII reporter suppressors – cell-based, luciferase reporter, HEK293, triplicate, confirmation (AID 687008;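 active = mean inhibition over three repeats above a set limit taken from the earlier primary screen, cut at about 38% in these data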;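 note: 100% = cells given the luciferase reporter alone without the COUP-TF2 vector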). The note with it: HEK293 NGFI-A luciferase reporter, luminescence; at 8.5 µM; active compounds read high. (Reporter assays use an easily measured gene product as a stand-in for the process of interest.)

A short description of assay [5]: StAR promoter reporter inhibitors, counter-screen for LRH-1 inverse agonist project, cell-based, luminescence, high throughput (AID 651611; in the data active = inhibition above about 28%). Particulars: StAR promoter luciferase reporter counterscreen, at 3.6 µM, active compounds read high. A general note: Counterscreens check selectivity or assay interference.
The target in assay [6] is Nuclear receptor subfamily 5 group A member 2 (Homo sapiens) (UniProt O00482). As to the kind of experiment: NR5A2 activity suppression in reporter cells – cell-based, luminescence, confirmation (AID 651613; in the data active = inhibition above about 42%;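 note: HEK293T cells co-transfected with LRH-1 and StAR promoter luciferase reporter; 0% = vehicle wells and 100% = parental cells lacking receptor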). Particulars: cell-based LRH-1 luciferase reporter, inverse agonism; at 3.6 µM; active compounds read high.
Assay [7] addresses Steroidogenic factor 1 (Homo sapiens) (UniProt Q13285). Nature of the assay: inverse agonism at SF1 nuclear receptor – cell-based, luminescence, high throughput, counter-screen for LRH-1 inverse agonist project (AID 651614).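 Note: cells cotransfected with StAR promoter reporter and SF1 expression vector; 0% = vehicle on cells with receptor and 100% = vehicle on cells lacking receptor.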 The note with it: cell-based SF1 luciferase reporter, at 3.6 µM, active compounds read high.
Assay [8] in a line: compounds suppressing VP16-driven luciferase signal – cell-based, luminescence, high throughput, counter-screen for LRH-1 inverse agonist project (AID 651615; in the data active = inhibition above about 33%). The note with it: Gal4-VP16 luciferase reporter cells, at 3.6 µM, active compounds read high.
The subject of assay [9] is DAF-12 nuclear receptor (Heterodera glycines), GAL4-LBD fusion. Nature of the assay: hgDAF-12 GAL4 fusion reporter activation, retest – cell-based, luminescence, HEK293, GAL4-LBD fusion, confirmation (AID 743050;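 active = mean activation over triplicate wells above the hit cutoff derived from the earlier primary screen, cut at about 11% in these data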;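 note: 0% = DMSO low control and 100% = 2 mM sodium butyrate high control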). The note with it: HEK293 GAL4-hgDAF12 luciferase reporter, agonist mode; at 6.8 µM; active compounds read high; percent of butyrate response.
The target of assay [10] is Oxysterols receptor LXR-beta (Homo sapiens) (UniProt P55055). As to the kind of experiment: nonspecific reporter activation via LXR – cell-based, luminescence, HEK293, H. glycines campaign, counter-screen for hgDAF-12 agonist project, confirmation (AID 743051;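 active = mean activation of the triplicate above a set limit carried over from the primary screen, none filed active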). The note with it: HEK293 Gal4-LXR luciferase reporter, 24 h; at 6.8 µM; active compounds read high.
Assay [11] relates to transactivating tegument protein VP16 (Human herpesvirus 1). Nature of the assay: compounds suppressing VP16-driven luciferase signal – cell-based, luminescence, single concentration, counter-screen for SRC2 inhibitor project (AID 652007; in the data active = inhibition above about 36%). Particulars: cell-based VP16 transactivation luciferase reporter, at 8.9 µM, active compounds read high.
The target of assay [12] is Nuclear receptor coactivator 2 (Homo sapiens) (UniProt Q15596). As to the kind of experiment: inhibition of GAL4-SRC2 driven luciferase expression – cell-based, luminescence, HEK293, triplicate, confirmation (AID 652008;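 active = mean inhibition above 46.5%, the solvent-only control mean plus 3 SD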;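 note: 0% = DMSO-treated cells and 100% = Gossypol at 36 µM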). Particulars: HEK293 GAL4-SRC2 luciferase reporter, at 8.9 µM, active compounds read high.
Sequence of Nuclear receptor coactivator 2 (Homo sapiens) (Q15596 whole entry, looked up, the tested form may be a part): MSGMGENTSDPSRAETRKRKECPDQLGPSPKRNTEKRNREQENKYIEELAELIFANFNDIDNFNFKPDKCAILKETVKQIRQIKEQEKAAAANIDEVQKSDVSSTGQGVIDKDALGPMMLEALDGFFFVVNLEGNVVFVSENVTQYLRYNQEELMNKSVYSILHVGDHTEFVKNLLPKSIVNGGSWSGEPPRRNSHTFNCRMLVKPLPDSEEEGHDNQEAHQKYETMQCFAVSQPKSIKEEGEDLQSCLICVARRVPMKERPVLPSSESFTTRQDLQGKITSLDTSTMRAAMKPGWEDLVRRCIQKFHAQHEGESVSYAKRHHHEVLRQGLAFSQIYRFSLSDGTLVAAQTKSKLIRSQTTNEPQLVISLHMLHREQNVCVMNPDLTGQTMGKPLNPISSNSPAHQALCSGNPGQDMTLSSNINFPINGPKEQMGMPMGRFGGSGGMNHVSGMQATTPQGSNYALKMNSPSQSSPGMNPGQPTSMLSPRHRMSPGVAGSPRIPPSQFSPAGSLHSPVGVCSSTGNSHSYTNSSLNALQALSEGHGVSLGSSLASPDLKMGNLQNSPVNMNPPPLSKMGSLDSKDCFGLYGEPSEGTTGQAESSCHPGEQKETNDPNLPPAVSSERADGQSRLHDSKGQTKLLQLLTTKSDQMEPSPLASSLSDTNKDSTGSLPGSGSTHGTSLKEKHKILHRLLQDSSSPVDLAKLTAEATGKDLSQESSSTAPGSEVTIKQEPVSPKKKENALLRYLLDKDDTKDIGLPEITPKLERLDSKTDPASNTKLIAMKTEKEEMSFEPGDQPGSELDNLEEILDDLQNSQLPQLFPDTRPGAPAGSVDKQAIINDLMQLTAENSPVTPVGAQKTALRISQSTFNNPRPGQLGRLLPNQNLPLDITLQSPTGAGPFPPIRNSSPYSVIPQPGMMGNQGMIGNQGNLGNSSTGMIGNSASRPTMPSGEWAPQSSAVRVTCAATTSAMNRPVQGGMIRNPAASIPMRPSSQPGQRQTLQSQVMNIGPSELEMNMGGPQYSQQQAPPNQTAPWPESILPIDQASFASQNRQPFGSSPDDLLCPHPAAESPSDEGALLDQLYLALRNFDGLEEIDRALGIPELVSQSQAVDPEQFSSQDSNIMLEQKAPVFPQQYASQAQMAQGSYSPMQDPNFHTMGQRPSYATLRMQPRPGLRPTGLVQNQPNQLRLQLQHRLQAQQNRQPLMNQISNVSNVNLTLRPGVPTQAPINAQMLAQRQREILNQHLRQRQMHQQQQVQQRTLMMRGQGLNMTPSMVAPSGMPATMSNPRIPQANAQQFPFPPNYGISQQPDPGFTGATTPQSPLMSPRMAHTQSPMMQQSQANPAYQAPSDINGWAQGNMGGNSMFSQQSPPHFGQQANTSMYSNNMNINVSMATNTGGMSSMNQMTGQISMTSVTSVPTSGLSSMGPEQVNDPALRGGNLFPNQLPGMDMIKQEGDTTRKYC

Sequence of Steroidogenic factor 1 (Homo sapiens) (Q13285 whole entry, looked up, the tested form may be a part): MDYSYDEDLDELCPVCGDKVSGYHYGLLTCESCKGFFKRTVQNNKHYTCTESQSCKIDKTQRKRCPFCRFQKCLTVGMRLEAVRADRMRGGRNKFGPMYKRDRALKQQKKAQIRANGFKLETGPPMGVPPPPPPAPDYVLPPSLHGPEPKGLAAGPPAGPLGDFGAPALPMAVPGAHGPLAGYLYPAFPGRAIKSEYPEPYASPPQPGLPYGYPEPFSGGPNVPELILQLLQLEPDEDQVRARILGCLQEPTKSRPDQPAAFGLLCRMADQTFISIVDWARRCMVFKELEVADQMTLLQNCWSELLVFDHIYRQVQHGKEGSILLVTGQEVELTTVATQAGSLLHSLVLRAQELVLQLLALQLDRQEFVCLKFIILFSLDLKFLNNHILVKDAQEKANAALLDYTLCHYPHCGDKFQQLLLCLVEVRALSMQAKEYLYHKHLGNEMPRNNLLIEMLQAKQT
Sequence of Nuclear receptor subfamily 5 group A member 2 (Homo sapiens) (O00482 whole entry, looked up): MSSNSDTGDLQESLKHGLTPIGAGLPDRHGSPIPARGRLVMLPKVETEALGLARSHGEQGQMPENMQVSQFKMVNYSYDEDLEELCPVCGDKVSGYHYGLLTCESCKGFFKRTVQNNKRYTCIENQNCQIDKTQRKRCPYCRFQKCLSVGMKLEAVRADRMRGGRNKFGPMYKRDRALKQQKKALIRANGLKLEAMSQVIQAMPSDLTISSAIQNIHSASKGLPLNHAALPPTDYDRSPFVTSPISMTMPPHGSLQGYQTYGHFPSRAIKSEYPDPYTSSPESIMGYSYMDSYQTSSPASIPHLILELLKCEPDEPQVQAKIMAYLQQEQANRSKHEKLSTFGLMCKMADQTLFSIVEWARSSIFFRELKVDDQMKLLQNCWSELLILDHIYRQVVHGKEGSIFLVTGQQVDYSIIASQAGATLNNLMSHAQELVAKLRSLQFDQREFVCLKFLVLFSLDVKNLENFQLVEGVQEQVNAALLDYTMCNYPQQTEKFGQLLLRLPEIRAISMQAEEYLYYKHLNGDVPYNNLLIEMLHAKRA
Sequence of Photoreceptor-specific nuclear receptor (Homo sapiens) (Q9Y5X4 whole entry, looked up): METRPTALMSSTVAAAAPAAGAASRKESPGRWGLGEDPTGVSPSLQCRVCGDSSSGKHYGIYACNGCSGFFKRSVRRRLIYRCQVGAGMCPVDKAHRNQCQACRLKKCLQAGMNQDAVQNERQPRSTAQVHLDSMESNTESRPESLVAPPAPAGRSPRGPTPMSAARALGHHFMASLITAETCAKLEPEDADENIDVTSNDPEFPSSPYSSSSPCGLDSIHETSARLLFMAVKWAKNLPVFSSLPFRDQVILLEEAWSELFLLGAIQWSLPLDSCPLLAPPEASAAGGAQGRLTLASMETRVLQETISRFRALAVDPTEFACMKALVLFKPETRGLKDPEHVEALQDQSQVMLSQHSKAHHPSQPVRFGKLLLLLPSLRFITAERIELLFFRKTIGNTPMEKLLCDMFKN
Sequence of COUP transcription factor 2 (Homo sapiens) (P24468 whole entry, looked up): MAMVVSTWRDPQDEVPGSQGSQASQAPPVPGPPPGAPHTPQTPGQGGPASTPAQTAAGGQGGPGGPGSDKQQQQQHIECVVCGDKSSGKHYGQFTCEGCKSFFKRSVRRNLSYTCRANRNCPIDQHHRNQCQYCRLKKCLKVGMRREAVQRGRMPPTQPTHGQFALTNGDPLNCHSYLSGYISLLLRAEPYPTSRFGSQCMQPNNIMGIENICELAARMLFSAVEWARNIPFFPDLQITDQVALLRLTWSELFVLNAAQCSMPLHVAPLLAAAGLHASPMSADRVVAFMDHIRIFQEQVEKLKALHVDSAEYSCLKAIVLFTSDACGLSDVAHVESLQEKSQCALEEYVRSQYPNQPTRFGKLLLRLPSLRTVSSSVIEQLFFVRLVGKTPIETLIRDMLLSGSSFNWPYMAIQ
Sequence of Oxysterols receptor LXR-beta (Homo sapiens) (P55055 whole entry, looked up, the tested form may be a part): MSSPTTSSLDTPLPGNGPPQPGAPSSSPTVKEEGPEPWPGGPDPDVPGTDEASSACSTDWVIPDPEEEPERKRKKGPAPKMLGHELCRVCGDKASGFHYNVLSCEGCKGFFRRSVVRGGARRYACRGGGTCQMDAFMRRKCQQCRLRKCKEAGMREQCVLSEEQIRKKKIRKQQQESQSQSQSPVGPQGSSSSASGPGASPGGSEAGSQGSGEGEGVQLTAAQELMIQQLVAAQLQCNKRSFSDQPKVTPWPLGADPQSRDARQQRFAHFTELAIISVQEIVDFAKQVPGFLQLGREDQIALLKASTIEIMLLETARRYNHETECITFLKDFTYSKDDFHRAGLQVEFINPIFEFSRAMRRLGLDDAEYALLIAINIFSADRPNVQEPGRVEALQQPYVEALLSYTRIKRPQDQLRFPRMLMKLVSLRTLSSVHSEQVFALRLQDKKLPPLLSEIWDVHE

For orientation: inhibition means the relative decrease from the control value, in per cent. `COc1ccc(CNS(=O)(=O)c2ccc(NC(=O)N3CCCCC3)cc2)cc1`: the inhibition in assay [1] is 55.3%; in assay [2] it was 52.4%.
For the compound `Cn1nccc1C(=O)NC1CCCc2c1cnn2-c1ccccc1F` (stereo unspecified), the inhibition in assay [1] was 93.7% (active); in assay [2] it was 86.2% (active); in assay [3], 1.97%; in [4], 66.8% (active).
Take `S=C(NCC1CCCO1)N1CCN(c2ccc(Cl)c(Cl)c2)CC1` (stereo unspecified): the inhibition in assay [1] is 89.2% (active); in [2], 73.3% (active).
Regarding `CN(C(=O)CN1CCN(c2cc(-c3ccc(OCc4ccccc4)cc3)ncn2)CC1)c1ccccc1`, the inhibition in assay [1] was 51.3%; in assay [2], 52.7%; in assay [5] it was 14.7%; in [6], 46.5% (active); in assay [7] it was 46.4% (active); in assay [8] it was 25.7%. Moreover, the inhibition was 1.06% in [3] and 31.7% in [4].
Turning to `Cc1ccnc(NC(=O)C2CCN(S(=O)(=O)c3c(C)c(C)cc(C)c3C)CC2)c1`, the inhibition was 83.3% (active) in assay [1]; 21.8% in [2]; 6.87% in assay [5]; 36.1% in assay [6]; 13.2% in [7]; 21.5% in assay [8]. The activation in assay [9] was 7.81%; in [10] it was 0.16%.
`COc1ccc(-n2c(C)cc(C(=O)CSc3nnc(-c4cccs4)o3)c2C)cc1`: the inhibition is 61.9% in [1]; 66.9% in [2]; 20% in assay [11]; 33.9% in assay [12]; 0.72% in assay [3]; 34.1% in [4].
For the compound `Oc1ccc(Br)cc1/C=N/Nc1ccccn1`, the inhibition was 99.3% (active) in assay [1] and 61% in assay [2].
Turning to `CC(C)[C@H](NC(=O)OCc1ccccc1)C(=O)OCC(=O)Nc1ccc(N2CCOCC2)cc1`, the inhibition is 10.9% in [5], 59.9% (active) in [6], 59.2% (active) in assay [7] and -0.29% in assay [8].
For the compound `COc1ccc(NC(=O)CSC2=C(C#N)C(c3ccco3)C3=C(CCCC3=O)N2)c(OC)c1` (stereo unspecified), the inhibition in [5] is 14%; in assay [6] it was 55.5% (active); in assay [7] it was 52.5% (active); in [8], -14.7%.
As to `CCC1(C)OC(=O)N2CCc3c(C)[nH]c4c(C)ccc(c34)C21C` (stereo unspecified), the inhibition in assay [5] was 8.96%; in assay [6] it was 41.6% (active); in assay [7] it was 44.9% (active); in assay [8] it was 12.7%.
The matching figures for `CS(=O)(=O)N1CCN(c2ccccc2NC(=O)c2cc3ccccc3o2)CC1`: 26.4%, 47.5% (active), 33.7% and -6.66%.
Consider `Cc1cc(OCC(=O)Nc2nccs2)c2c(C)c(C)c(=O)oc2c1`, for which the inhibition in assay [5] is 42% (active); in [6] it was 74.5% (active); in assay [7], 66.2% (active); in [8] it was -127%.
Consider `CCCCOc1ccc(Br)cc1CSC(=N)N`, for which the inhibition in [5] was 16.4%; in assay [6] it was 103% (active); in assay [7], 62.3% (active); in [8] it was 83.2% (active).
On the same counts, the results for `c1ccc(Oc2nc(-c3cccnc3)nc3ccccc23)cc1` are 10.6%, 57.3% (active), 53.3% (active) and 1.32%.
The matching figures for `CC(C)n1c(SCC(=O)Nc2ccc(N3CCOCC3)cc2)nnc1-c1ccco1`: 4.53%, 55.5% (active), 45.7% (active) and -2.66%.
On to `Cc1ccc(Cn2nc(C)c(NC(=O)c3noc4c3CCCCC4)c2C)cc1`, for which the inhibition is 14.1% in assay [5], 53.6% (active) in [6], 50.7% (active) in assay [7] and -1.13% in assay [8].
On to `COc1ccc(Nc2nc(NCCN3CCOCC3)nc(Nc3ccc(OC)cc3)n2)cc1`, for which the inhibition in [5] was -1.42%; in assay [6], 42.9% (active); in assay [7], 38.6%; in assay [8], 0.52%.
The matching figures for `COc1ccc(Cc2c(-c3cccc(Cl)c3)nc3cc(C)c(Br)c(C)n23)c(C)c1`: 3.35%, 41.3% (active), 36.9% and -4.66%.
On the same counts, the results for `CC(=O)Nc1cc(-c2cccnc2)cn2c(-c3ccc(F)cc3)cnc12` are 9.06%, 51.7% (active), 40.5% and 0.11%.
Turning to `O=C(NNc1ccccc1)C(=O)NNS(=O)(=O)c1ccc([N+](=O)[O-])cc1`, the inhibition in assay [5] is 1.65%; in assay [6], 12.9%; in assay [7], 27.1%; in assay [8], 20.1%.
As for `COc1ccc(C(=O)Nc2cnccn2)cc1[N+](=O)[O-]`, the inhibition in [5] is -2.94%; in assay [6], 35.3%; in assay [7] it was 26.4%; in assay [8], 4.88%.
On the same counts, the results for `COc1ccc(OC)c(NS(=O)(=O)c2ccc(SC)cc2)c1` are 37.9% (active), 55% (active), 54.2% (active) and 14.8%.
As to `O=C(c1cc(-c2ccco2)nc2ccccc12)N(Cc1nnc(-c2ccc(Cl)cc2)o1)C1CC1`, the inhibition was -6.37% in assay [5], -5.73% in assay [6], 2.98% in [7] and -2.77% in [8].
